The results in this text go back to article PMC7862700, “An all-to-all approach to the identification of sequence-specific readers for epigenetic DNA modifications on cytosine”.

Assay in all cases: DAPPL (digital affinity profiling via proximity ligation, sequencing); 10 mM Tris-HCl pH 7.5, 50 mM NaCl, 1 mM DTT, 4% glycerol, room temperature, 30 min; GST-TFs on glutathione beads, 16-mer random dsDNA library, 0.1% formaldehyde crosslink after washing; high values mean tight binding
Common to all, as to details: protein: recombinant; tags: N-terminal GST; dsDNA, one strand shown

For one assay, the target named is T1, FLI1 (Homo sapiens, UniProt Q01543 1-452).
T1 sequence: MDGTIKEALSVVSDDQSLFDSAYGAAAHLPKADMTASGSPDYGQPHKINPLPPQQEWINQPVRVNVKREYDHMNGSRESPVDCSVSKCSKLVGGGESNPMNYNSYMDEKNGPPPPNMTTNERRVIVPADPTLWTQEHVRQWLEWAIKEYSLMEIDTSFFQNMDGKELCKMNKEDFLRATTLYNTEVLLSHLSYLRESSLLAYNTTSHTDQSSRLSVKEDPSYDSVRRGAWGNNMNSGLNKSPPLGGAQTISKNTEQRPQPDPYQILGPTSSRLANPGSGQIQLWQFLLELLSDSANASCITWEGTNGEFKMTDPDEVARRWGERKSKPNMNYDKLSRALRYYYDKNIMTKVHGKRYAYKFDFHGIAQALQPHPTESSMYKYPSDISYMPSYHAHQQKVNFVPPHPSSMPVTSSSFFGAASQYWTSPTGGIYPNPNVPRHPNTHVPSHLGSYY
The method in brief:
(§1)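 Yeast served to express human transcription factors as GST fusions, which were then captured on glutathione beads and labelled with DNA barcodes. Pooled with a tag-only sample, they were incubated with 200 nmole of a 16-mer random double-stranded DNA library for 30 min at room temperature in Tris/NaCl/DTT/glycerol buffer, washed, crosslinked with 0.1% formaldehyde, ligated by proximity, amplified by PCR and sequenced. Dividing each hexamer's read frequency for a factor by its frequency for the tag-only sample gives the binding signal.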

The target in another assay is T2, ELK1 (Homo sapiens, UniProt P19419 1-428).
T2 sequence: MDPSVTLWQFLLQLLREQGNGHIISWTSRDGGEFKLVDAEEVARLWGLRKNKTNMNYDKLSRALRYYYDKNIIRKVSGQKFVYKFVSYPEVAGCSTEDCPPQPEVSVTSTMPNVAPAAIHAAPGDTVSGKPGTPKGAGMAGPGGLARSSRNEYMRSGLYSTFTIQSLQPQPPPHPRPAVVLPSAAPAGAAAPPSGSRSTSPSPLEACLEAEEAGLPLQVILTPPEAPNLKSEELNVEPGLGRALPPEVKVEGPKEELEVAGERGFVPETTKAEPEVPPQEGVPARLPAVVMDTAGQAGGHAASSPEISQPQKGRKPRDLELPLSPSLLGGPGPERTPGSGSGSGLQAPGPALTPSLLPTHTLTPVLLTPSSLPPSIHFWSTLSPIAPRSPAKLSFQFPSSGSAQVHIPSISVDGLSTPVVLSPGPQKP
The procedure, abridged: as §1

The target of another assay is T3, GABPA (Homo sapiens, UniProt Q06546 1-454).
T3 sequence: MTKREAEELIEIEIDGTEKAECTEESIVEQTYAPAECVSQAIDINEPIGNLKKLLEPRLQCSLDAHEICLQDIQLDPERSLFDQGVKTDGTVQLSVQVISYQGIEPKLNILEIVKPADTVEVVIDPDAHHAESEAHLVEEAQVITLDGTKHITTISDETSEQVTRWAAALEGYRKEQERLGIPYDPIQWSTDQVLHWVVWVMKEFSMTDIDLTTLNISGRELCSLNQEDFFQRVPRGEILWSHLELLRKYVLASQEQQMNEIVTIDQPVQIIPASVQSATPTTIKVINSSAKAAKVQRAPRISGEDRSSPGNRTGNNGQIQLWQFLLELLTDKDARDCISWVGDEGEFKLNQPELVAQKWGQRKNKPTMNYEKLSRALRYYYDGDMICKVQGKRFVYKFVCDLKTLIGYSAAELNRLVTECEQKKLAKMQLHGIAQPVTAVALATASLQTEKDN
The procedure, abridged:
as §1

Another assay addresses T4, ERG (Homo sapiens, UniProt P11308 1-479).
T4 sequence: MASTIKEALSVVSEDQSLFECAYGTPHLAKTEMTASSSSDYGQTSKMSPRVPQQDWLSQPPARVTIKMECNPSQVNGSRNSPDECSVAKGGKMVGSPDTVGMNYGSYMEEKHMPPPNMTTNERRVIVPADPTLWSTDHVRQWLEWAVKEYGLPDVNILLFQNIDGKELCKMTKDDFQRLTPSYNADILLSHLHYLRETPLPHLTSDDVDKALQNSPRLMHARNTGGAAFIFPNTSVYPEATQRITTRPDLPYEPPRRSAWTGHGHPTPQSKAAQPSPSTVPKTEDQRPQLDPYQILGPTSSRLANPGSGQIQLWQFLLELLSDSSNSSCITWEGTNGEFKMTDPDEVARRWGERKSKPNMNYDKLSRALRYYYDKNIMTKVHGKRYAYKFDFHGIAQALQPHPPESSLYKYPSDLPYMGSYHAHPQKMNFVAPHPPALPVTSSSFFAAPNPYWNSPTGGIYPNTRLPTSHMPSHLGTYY
The procedure, abridged:
as §1

Another assay has as its target ELF1 (Homo sapiens, UniProt P32519 1-619). The method in brief:
as §1

A further assay deals with T5, EHF (Homo sapiens, UniProt Q9NZC4 1-300).
T5 sequence: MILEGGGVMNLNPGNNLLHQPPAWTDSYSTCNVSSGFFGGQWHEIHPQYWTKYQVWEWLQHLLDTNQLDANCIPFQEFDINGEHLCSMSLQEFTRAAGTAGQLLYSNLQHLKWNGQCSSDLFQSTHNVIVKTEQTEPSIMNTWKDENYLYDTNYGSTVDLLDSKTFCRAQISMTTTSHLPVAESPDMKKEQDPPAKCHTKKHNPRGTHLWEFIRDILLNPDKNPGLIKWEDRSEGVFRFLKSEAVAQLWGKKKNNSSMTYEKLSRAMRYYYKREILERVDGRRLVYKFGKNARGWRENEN
The method in brief: as §1

The target in a further assay is SPI1 (Homo sapiens, UniProt P17947 1-270). The method in brief: as §1
Another assay has as its target SPIB (Homo sapiens, UniProt Q01892 1-262). The method in brief:
as §1

The next assay has as its target T6, ELK3 (Homo sapiens, UniProt P41970 1-407).
T6 sequence: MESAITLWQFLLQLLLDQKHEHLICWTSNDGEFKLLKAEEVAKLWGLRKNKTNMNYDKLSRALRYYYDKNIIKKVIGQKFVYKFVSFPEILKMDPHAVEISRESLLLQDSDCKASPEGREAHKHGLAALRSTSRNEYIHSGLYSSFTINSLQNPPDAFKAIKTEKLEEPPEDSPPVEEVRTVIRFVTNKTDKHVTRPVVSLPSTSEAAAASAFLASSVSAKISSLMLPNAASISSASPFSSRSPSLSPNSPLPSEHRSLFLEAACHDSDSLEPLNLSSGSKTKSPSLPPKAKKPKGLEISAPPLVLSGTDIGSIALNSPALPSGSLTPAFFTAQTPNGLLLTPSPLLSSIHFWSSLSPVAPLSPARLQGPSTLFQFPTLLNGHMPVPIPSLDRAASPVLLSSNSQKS
The procedure, abridged: as §1

SPIB, sequence (Q01892 whole entry): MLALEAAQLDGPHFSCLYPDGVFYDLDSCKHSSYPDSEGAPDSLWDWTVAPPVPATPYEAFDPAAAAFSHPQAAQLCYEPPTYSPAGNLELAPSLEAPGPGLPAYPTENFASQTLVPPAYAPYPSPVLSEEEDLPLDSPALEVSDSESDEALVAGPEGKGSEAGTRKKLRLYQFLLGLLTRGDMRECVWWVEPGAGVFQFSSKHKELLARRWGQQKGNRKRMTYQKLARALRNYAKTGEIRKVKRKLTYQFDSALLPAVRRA
ELF1, sequence (P32519 whole entry): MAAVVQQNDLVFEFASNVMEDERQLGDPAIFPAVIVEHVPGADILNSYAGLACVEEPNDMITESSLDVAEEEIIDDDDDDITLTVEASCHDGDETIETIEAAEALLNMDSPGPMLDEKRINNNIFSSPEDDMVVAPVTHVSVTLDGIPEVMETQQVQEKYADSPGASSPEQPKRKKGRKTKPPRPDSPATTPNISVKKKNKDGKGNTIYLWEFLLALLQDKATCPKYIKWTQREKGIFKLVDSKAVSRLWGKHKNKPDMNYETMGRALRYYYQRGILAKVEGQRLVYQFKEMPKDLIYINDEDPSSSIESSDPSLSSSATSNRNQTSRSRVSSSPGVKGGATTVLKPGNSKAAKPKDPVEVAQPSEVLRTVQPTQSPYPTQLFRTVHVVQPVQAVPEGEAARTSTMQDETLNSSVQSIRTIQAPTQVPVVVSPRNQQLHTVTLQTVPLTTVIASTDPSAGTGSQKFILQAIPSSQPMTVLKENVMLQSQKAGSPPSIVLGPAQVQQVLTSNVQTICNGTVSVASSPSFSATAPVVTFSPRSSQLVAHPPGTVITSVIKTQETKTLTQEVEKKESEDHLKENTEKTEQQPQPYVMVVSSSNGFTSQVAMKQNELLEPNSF

Regarding CCCGCC, the binding signal was 1.46 fold enrichment (6-mer frequency, TF over GST control) with FLI1; 1.75 fold enrichment (6-mer frequency, TF over GST control) with ELK1; 1.57 fold enrichment (6-mer frequency, TF over GST control) with GABPA; 1.5 fold enrichment (6-mer frequency, TF over GST control) with ERG; 1.58 fold enrichment (6-mer frequency, TF over GST control) with ELF1; 1.53 fold enrichment (6-mer frequency, TF over GST control) with EHF. Further, the binding signal was 1.44 fold enrichment (6-mer frequency, TF over GST control) with SPI1; 1.31 fold enrichment (6-mer frequency, TF over GST control) with SPIB; 1.63 fold enrichment (6-mer frequency, TF over GST control) with ELK3.

As to TTCGAA, the binding signal in the assay with FLI1 is 1.14 fold enrichment (6-mer frequency, TF over GST control); with ELK1, 1.2 fold enrichment (6-mer frequency, TF over GST control); in the assay with GABPA, 1.19 fold enrichment (6-mer frequency, TF over GST control); with ERG it was 1.19 fold enrichment (6-mer frequency, TF over GST control); in the assay with ELF1 it was 1.28 fold enrichment (6-mer frequency, TF over GST control); with EHF, 1.12 fold enrichment (6-mer frequency, TF over GST control). The binding signal is 1.14 fold enrichment (6-mer frequency, TF over GST control) in the assay with SPI1; 1.12 fold enrichment (6-mer frequency, TF over GST control) with SPIB; 1.33 fold enrichment (6-mer frequency, TF over GST control) with ELK3.

For CGAATA, the binding signal was 1.09 fold enrichment (6-mer frequency, TF over GST control) in the assay with FLI1; 1.23 fold enrichment (6-mer frequency, TF over GST control) with ELK1; 1.17 fold enrichment (6-mer frequency, TF over GST control) with GABPA; 1.07 fold enrichment (6-mer frequency, TF over GST control) in the assay with ERG; 1.28 fold enrichment (6-mer frequency, TF over GST control) with ELF1; 1.2 fold enrichment (6-mer frequency, TF over GST control) with EHF. Moreover, the binding signal was 1.13 fold enrichment (6-mer frequency, TF over GST control) in the assay with SPI1; 1.11 fold enrichment (6-mer frequency, TF over GST control) with SPIB; 1.21 fold enrichment (6-mer frequency, TF over GST control) with ELK3.

GATGGC: the binding signal with FLI1 is 1.27 fold enrichment (6-mer frequency, TF over GST control); with ELK1, 1.36 fold enrichment (6-mer frequency, TF over GST control); with GABPA, 1.34 fold enrichment (6-mer frequency, TF over GST control); with ERG, 1.3 fold enrichment (6-mer frequency, TF over GST control); with ELF1, 1.34 fold enrichment (6-mer frequency, TF over GST control); with EHF, 1.33 fold enrichment (6-mer frequency, TF over GST control). In addition, the binding signal is 1.37 fold enrichment (6-mer frequency, TF over GST control) in the assay with SPI1; 1.41 fold enrichment (6-mer frequency, TF over GST control) in the assay with SPIB; 1.19 fold enrichment (6-mer frequency, TF over GST control) with ELK3.

For CCTGGA, the binding signal is 1.53 fold enrichment (6-mer frequency, TF over GST control) with FLI1; 1.44 fold enrichment (6-mer frequency, TF over GST control) with ELK1; 1.43 fold enrichment (6-mer frequency, TF over GST control) with GABPA; 1.45 fold enrichment (6-mer frequency, TF over GST control) with ERG; 1.4 fold enrichment (6-mer frequency, TF over GST control) with ELF1; 1.44 fold enrichment (6-mer frequency, TF over GST control) with EHF. Also, the binding signal was 1.21 fold enrichment (6-mer frequency, TF over GST control) in the assay with SPI1; 1.5 fold enrichment (6-mer frequency, TF over GST control) with SPIB; 1.39 fold enrichment (6-mer frequency, TF over GST control) with ELK3.

For AATAAA, the binding signal is 1.2 fold enrichment (6-mer frequency, TF over GST control) with FLI1; 1.2 fold enrichment (6-mer frequency, TF over GST control) with ELK1; 1.27 fold enrichment (6-mer frequency, TF over GST control) with GABPA; 1.21 fold enrichment (6-mer frequency, TF over GST control) in the assay with ERG; 1.27 fold enrichment (6-mer frequency, TF over GST control) in the assay with ELF1; 1.25 fold enrichment (6-mer frequency, TF over GST control) with EHF. Further, the binding signal is 1.32 fold enrichment (6-mer frequency, TF over GST control) with SPI1; 1.26 fold enrichment (6-mer frequency, TF over GST control) with SPIB; 1.27 fold enrichment (6-mer frequency, TF over GST control) in the assay with ELK3.

Regarding ACGAAT, the binding signal in the assay with FLI1 was 1.12 fold enrichment (6-mer frequency, TF over GST control); with ELK1, 1.1 fold enrichment (6-mer frequency, TF over GST control); with GABPA, 1.22 fold enrichment (6-mer frequency, TF over GST control); with ERG, 1.07 fold enrichment (6-mer frequency, TF over GST control); with ELF1, 1.15 fold enrichment (6-mer frequency, TF over GST control); with EHF, 1.13 fold enrichment (6-mer frequency, TF over GST control). Further, the binding signal was 1.13 fold enrichment (6-mer frequency, TF over GST control) in the assay with SPI1; 1.15 fold enrichment (6-mer frequency, TF over GST control) in the assay with SPIB; 1.13 fold enrichment (6-mer frequency, TF over GST control) with ELK3.
